Source: PubChem BioAssay
Only some compounds are listed: those with a hit (about 5.4% of all), similar ones and a draw of the others.
JMJD2C inh = human JMJD2C demethylase inhibition. AID 2099. 330,000 tested, 0.069% active. Q9H3R0. GST-JMJD2C(1-420) H3K9me3 demethylation, DELFIA europium. inhibition, % at 2.35 µM;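 active means more than half of a compound's replicate wells show inhibition beyond 50%, single wells judged on their own value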;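 further: signal counts dimethyl H3K9 product captured on neutravidin plate; 0% = median of DMSO wells and 100% = 0.3 times that DMSO median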
Target sequence (Q9H3R0 1-420 limits assumed): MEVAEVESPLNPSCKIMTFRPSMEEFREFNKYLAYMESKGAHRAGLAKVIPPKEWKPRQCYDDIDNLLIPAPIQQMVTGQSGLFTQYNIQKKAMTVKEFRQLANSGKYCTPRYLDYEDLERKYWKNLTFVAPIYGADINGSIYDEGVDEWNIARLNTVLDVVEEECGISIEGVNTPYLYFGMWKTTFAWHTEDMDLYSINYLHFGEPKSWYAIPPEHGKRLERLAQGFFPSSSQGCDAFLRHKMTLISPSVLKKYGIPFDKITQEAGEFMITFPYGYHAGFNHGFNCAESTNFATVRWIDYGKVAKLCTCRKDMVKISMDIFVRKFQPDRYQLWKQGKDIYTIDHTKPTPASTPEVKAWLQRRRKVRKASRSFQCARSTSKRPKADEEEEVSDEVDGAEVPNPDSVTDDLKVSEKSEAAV
ALR inh = blocks human ALR sulfhydryl oxidase activity | P55789 | inhibition, % (no concentration beside the values) | purified ALR, DTT oxidation, H2O2 HRP-luminol luminescence | 290,000 tested, 3.8% active | AID 485317;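 active means mean replicate inhibition above about 79%, with every replicate also reaching it, limit read from the data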
M18AAP inhibitor = blocks P. falciparum M18 aspartyl aminopeptidase. AID 1822. 290,000 tested, 1.2% active. inhibition, % at 7.35 µM. recombinant PfM18AAP, H-Glu-NHMec fluorogenic cleavage;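 active means inhibition above the campaign mean inhibition over all tested compounds plus 3 SD, cut at about 28% in these data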;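 further: 0% = plate median of test compound wells and 100% = 2 mM ZnCl2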
SMARCA2 activ = activators of SMARCA2 function. MG213 cells, MMTV-luciferase reporter, dexamethasone, overnight. activation, % at 9.1 µM. 370,000 tested, 1% active; in the data active means activation above about 7.8%;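 further: 0% = vehicle wells and 100% = reference activator wells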
Granule exo inh = blocks lytic granule exocytosis. 360,000 tested, 0.66% active. TALL-104 LAMP-1 surface exposure, flow cytometry; cells stimulated with thapsigargin and PMA. AID 651702. inhibition, % at 10 µM;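 active means inhibition above about 55%, limit read from the data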
MIN6 prolif = induces beta-cell replication in MIN6 cells | 330,000 tested, 0.29% active | MIN6 cells proliferation, ATPlite luminescence, 48 h; cells starved in 0.2% serum; 100% = growth in 10% serum | AID 2380 | proliferation, % at 10 µM;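 active means compounds whose signal lies at least 3.5 SD above the mean of all wells on their plate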;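 further: 0% = DMSO-treated cells in low-serum medium and 100% = 10% serum control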
The depositor's hits bear a star; ? = inconclusive; / = not tested or not shown.

SMILES	JMJD2C inh	ALR inh	M18AAP inhibitor	SMARCA2 activ	Granule exo inh	MIN6 prolif
COc1cc(-c2oc3cc(O)cc(O)c3c(=O)c2O[C@@H]2O[C@H](COC3O[C@@H](C)[C@H](O)[C@@H](O)[C@H]3O)[C@@H](O)[C@H](O)[C@H]2O)ccc1O (some centres not stated)	-4	94*	/	1	-2	-4
N#CC(C#N)=c1ccc2c(c1)N1C3=C(CCCC3)CC3CCCCC31N=2 (configuration not stated)	-10	-5	-6	-1	64*	-4
Clc1cccc(N/N=C/c2ccncc2)c1	-18	95*	2	1	-1	0
CC(C)CNC(=O)OCc1cn(Cc2cccc(Cl)c2)nn1	/	/	/	-1	/	/
Cc1cc(=O)[nH]c(SCC(=O)Nc2nc3ccccc3s2)n1	0	99*	-3	1	-1	-3
Nc1nc2c(ncn2[C@@H]2O[C@H](C(=O)NCC(F)(F)F)[C@@H](O)[C@H]2O)c(=O)[nH]1	/	/	/	-2	/	/
O=c1nc(N/N=C/c2ccccn2)cn[nH]1	0	/	49*	3	-6	-1
Cc1ccc(C(=O)OCC(=O)Nc2ccc(N3CCOCC3)cc2)cc1	/	/	/	-1	0	-1
CN1C(C(=O)NCC2CC2)CC2Cn3c(nc4cc(Cl)c(Cl)cc43)C21 (configuration not stated)	-9	/	/	2	-8	-2
O=C(O)c1ccc(-c2noc(-c3cccc(C(F)(F)F)c3)n2)cc1	-3	7	/	2	-2	3
COc1ccccc1NC(=O)Nc1cc(C(C)(C)C)nn1C	7	2	-6	1	-5	-3
CCCCN1CC(COCc2ccccc2)Oc2cccc(Sc3ccc(OC)c(OC)c3)c2S1(=O)=O (configuration not stated)	/	/	/	-4	/	/
CCC(C)N=CC1=C(O)C(C(=O)OC)C(C)(C)CC1=O (configuration not stated)	-10	-5	3	2	0	-2
O=C(NCC(c1cccnc1)N1CCN(c2ccccc2)CC1)c1ccc2c(c1)OCO2 (configuration not stated)	-3	99*	4	0	0	-4
O=C1Cc2ccccc2C(=O)N1	/	/	/	-2	-13	/
Cc1[nH]nc2c1C(c1cn[nH]c1-c1ccc(F)cc1)C(C#N)=C(N)O2 (configuration not stated)	-5	92*	4	-2	5	-2
CC1N(C)c2cc(NC(=O)c3ccco3)ccc2C1(C)C (configuration not stated)	3	98*	7	0	0	-4
C[C@@H]1O[C@@H](Oc2c(-c3ccc(O)c(O)c3)oc3cc(O)cc(O)c3c2=O)[C@H](O)[C@H](O)[C@H]1O	-11	99*	/	-7	-4	5
COc1cc(/C=N\NC(=O)c2ccc(Cn3cc(Br)c([N+](=O)[O-])n3)o2)cc(OC)c1O	0	100*	19	-2	4	1
CN(C(=O)c1cccc(NC(=O)Cc2ccc(NC(=O)C3CCCN(C(=O)c4ccccc4)C3)cc2)c1)C1CC1 (configuration not stated)	/	/	/	-6	/	/
Cc1cc(NC(=O)CSc2nc(C)c(C)n2CC(C)C)no1	-3	93*	/	-9	-3	-2
Cn1cnc2cc(NCc3ccccc3Cl)ccc21	-8	90*	11	4	8	-1
O=C(c1cccc(C(F)(F)F)c1)C1CCCN(C(=O)c2cc(C3CC3)[nH]n2)C1 (configuration not stated)	-5	86*	2	-2	-2	0
C=CCCC1CN(Cc2ccc(OC)cc2)S(=O)(=O)c2c(Oc3ccc(C)cc3)cccc2O1 (configuration not stated)	/	/	/	0	/	/
N#Cc1ccc(C(=O)NCC2CCN(C(=O)C(=O)c3cccs3)CC2)cc1	/	/	/	-2	/	/
SMILES	JMJD2C inh	ALR inh	M18AAP inhibitor	SMARCA2 activ	Granule exo inh	MIN6 prolif
O=C(O)CN1C(=O)/C(=C\c2ccccc2OCc2ccc(Cl)cc2Cl)SC1=S	23	87*	3	-8	-5	-4
COc1cc(C(=O)NC2CCCCN(Cc3cccc(C(F)(F)F)c3)C2=O)cc(OC)c1OC (configuration not stated)	/	/	/	-1	/	/
COCCNC(=O)C1(C)CCCN(C(=O)c2cccc(OC(F)(F)F)c2)C1 (configuration not stated)	/	/	/	-2	0	/
Oc1ccccc1C=NNC(=S)NN=Cc1ccccc1O	/	/	/	1	10	/
CCOC(=O)[C@]12CCCC3=C1N(CCC3)C(=O)[C@@H](CC(=O)NCc1cccc3ccccc13)C2	/	/	/	0	/	/
Cc1ccc(Sc2ncccc2C(=O)NCc2cc([N+](=O)[O-])ccc2O)cc1C	-8	89*	3	-3	3	5
Cc1ccccc1-c1nc(CS(=O)CC(=O)NCCCN(C)c2ccccc2)c(C)o1 (configuration not stated)	1	99*	7	-1	-4	-1
Cc1cnc(NC(=O)Cc2ccc(S(=O)(=O)N3CCOCC3)s2)s1	-10	92*	/	0	0	0
COC[C@@H]1CCCN1c1cccc2c1S(=O)(=O)N(C1CC1)CC[C@@H](C)O2	/	/	/	-2	/	/
COC(=O)[C@]12C[C@H](CC(=O)N3CCN(C(=O)c4ccco4)CC3)C(=O)N(Cc3ccc(Cl)cc3Cl)C1=C[C@H](C(C)(C)C)O[C@@H]2C	/	/	/	0	/	/
Cc1ccccc1CN1CCCCC(NC(=O)c2ccccc2)C1=O (configuration not stated)	/	/	/	-2	/	/
O=S(=O)(c1ccc(NC(=S)NN=C(Cc2ccccc2)Cc2ccccc2)cc1)N1CCOCC1	6	-6	29*	-5	-6	-2
CC1Cc2nc(SCC(=O)Nc3nccs3)n(C)c(=O)c2S1 (configuration not stated)	-1	98*	1	-1	-1	4
S=c1nc(-c2ccccc2)[nH]n1-c1ccccc1	1	?	19	-1	-1	/
Cc1cc(-c2nnc(SCC(=O)Nc3nccs3)o2)no1	2	89*	7	-1	-7	-4
Cc1cc(N2CCN(C)CC2)nc2ccc(NC(=S)NCCCN3CCc4ccccc4C3)cc12	0	-82	-12	-1	59*	-4
COC(=O)N1C[C@H](OC(=S)Nc2ccc(OC)cc2OC)[C@H]2C[C@@H]1c1ccccc1O2	/	/	/	-5	/	/
Cc1sc2ccc3sccc3c2[n+]1C	-10	41	30*	2	83*	-6
CCOC(=O)c1[nH]c2ccc(C)cc2c1NC(=O)CN1CCCCC1	-5	98*	0	0	2	1
COc1ccccc1C(=O)n1nc(-c2ccco2)nc1SC	-1	98*	0	-2	2	-2
O=C(CSc1nc2[nH]c(=O)cc(O)c2s1)Nc1ccc(Cl)c(C(F)(F)F)c1	5	99*	/	2	0	-8
COc1cc(/C=N/n2c(C3CCCCC3)n[nH]c2=S)cc(Br)c1O	-21	83*	20	-2	9	-1
Oc1cccc(Nc2ccccc2)c1	11	99*	/	-3	0	-5
Cc1cc(SCc2ccccc2C)nc(=O)[nH]1	-1	29	-20	0	-1	8
